# Source: PubChem BioAssay (National Center for Advancing Translational Sciences (NCATS))
# D1 antag: human D1 dopamine receptor antagonism; 360,000 tested, 3.2% active; P21728; HEK293 TREx D1 cells, calcium flux, dopamine EC80; active compounds read low; activity change, negative = inhibition, % at 10 µM; in the data active = activity change below about -30%; note: % is set by controls: 0 for no effect and ±100 for the full control effect
#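 Calcium flux readout: force-coupled, inducible Hek293 Trex D1 line, cells induced overnight at 30 C with tetracycline, dye-loaded 30–90 min at RT. Antagonism scored against EC80 dopamine challenge given 180 s after compound.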
# D1 potentiator: enhances dopamine response at the human D1 receptor; P21728; HEK293 TREx D1 cells, calcium flux, dopamine EC20 potentiation; potentiation, % at 10 µM; 360,000 tested, 0.036% active; in the data active = potentiation above about 30%; note: 0% is about no effect
# DRD3 antagonist: antagonists of human D3 dopamine receptor | P35462 | D3R cells, DiscoveRx beta-arrestin luminescence, antagonist mode; active compounds read low | max response, negative = inhibition, % | 360,000 tested, 2.5% active; in the data active = max response below about -50%; note: % is set by controls: 0 for no effect and ±100 for the full control effect
# Target sequence (P35462 whole entry, looked up): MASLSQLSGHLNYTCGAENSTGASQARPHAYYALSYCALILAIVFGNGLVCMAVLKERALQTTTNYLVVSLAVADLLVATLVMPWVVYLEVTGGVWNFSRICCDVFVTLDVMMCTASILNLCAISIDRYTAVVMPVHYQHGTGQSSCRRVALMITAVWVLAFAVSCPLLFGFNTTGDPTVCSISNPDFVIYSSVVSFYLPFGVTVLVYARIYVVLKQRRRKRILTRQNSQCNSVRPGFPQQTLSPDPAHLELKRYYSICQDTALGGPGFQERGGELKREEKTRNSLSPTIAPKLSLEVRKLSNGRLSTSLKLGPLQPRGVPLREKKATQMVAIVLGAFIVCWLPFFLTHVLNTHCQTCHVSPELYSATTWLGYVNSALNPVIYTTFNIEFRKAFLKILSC
#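 Cells expressing the human receptor were seeded at 1500 cells/well, incubated overnight at 37 degrees C in 5% CO2, then exposed to library compounds with dopamine controls for 90 minutes at 37 degrees C before luminescent detection.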
# DRD3 agonist: D3 dopamine receptor (human) agonism | max activation, % | P35462 | 410,000 tested, 0.58% active | D3R DiscoveRx beta-arrestin cells, luminescence, 90 min; in the data active = max activation above about 30%; note: 0% is about no effect
#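 Agonist-mode cell screen: cells plated at 1500/well and incubated overnight at 37 °C, then exposed to library compounds for 90 min at 37 °C. Detection reagent was added for 30–60 min at room temperature, and luminescence was read.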
# D1 ag: human D1 receptor agonism; 360,000 tested, 1% active; P21728; activation, % at 2 µM; HEK293 T-REx D1 cells, calcium flux, agonist mode; in the data active = activation above about 30%; note: 0% is about no effect
#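 Tetracycline-induced HEK293 TREx D1 cells, force-coupled to calcium signalling, were dye-loaded with a no-wash calcium kit. Compound was pin-added after a 10 s baseline. Fluorescence was read kinetically at 1 cycle/s for 180 s, with calcium rises flagged as agonism.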
# An asterisk follows results filed as active; ? = inconclusive; nt = no result shown. An excerpt weighted towards active compounds, which were near 6% of everything screened.
SMILES,D1 antag,D1 potentiator,DRD3 antagonist,DRD3 agonist,D1 ag
CCOc1ccc(NC(=O)CSc2nnc(Cn3cnc([N+](=O)[O-])n3)n2C)cc1,5,1,-20,-12,1
O=C(N/N=C/c1ccc(-c2ccc([N+](=O)[O-])cc2)o1)c1cccnc1,-42*,-4,-9,6,4
c1ccc(Cn2nnnc2CN2CCOCC2)cc1,-34*,-11,6,2,4
CCOc1ccc(CC(=O)Nc2cccc(-c3ccc4nnc(C)n4n3)c2)cc1,-32*,3,7,2,3
CN(C)C(=S)SCC(=O)Nc1ccc(Cl)cc1Cl,-23,-3,1,4,2
FC(F)(F)c1nnc(Nc2ccc(Cl)cc2)s1,-30*,-5,6,5,12
C=CCNC(=O)C1CC(=O)N(c2ccc(OCC(=O)Nc3ccc(C)cc3)cc2)C1 (centres undefined),-31*,-11,0,1,0
CCOC(=O)C1CCCN(C(=O)C2CCN(Cc3nc(-c4ccc(Cl)cc4)oc3C)CC2)C1 (centres undefined),nt,nt,-28,-16,nt
CC(C)C1C(=O)Nc2ccc(S(=O)(=O)NCc3ccc(Cl)cc3)cc21 (centres undefined),-17,-3,nt,-5,10
Cc1ccc(Nc2nc3nonc3nc2Nc2cccc(C(F)(F)F)c2)cc1Cl,-35*,-3,nt,-19,14
O=C(CN1CCCCC1)Nc1nc(-c2ccc(Cl)cc2)cs1,-53*,-2,-9,-6,1
Cc1cc2c(cc1C)-c1nnnn1C(N1CCCCC1)C(=O)N2 (centres undefined),nt,nt,-12,-8,nt
Cc1ccccc1OCc1ccc(-c2nc(C#N)c(N3CCC(C(N)=O)CC3)o2)o1,-1,-1,nt,6,-2
CCOC(=O)C1CCCCN1Cc1cccc(OC)c1OC (centres undefined),-1,1,-108*,-9,1
CCCCC(=O)NC(c1ccc([N+](=O)[O-])cc1)c1c(O)ccc2ccccc12 (centres undefined),-24,-6,-52*,-20,7
O=C(O)CCc1cc(F)c(S(=O)(=O)N2CCN(S(=O)(=O)c3ccc4c(c3)OCCO4)CC2)cc1F,12,2,nt,nt,1
CCOC(=O)c1cccc(NC(=O)Cn2c(=O)c3cccn3c3ccccc32)c1,-1,-3,nt,-6,20
CCC(=O)OCCNc1cc(Sc2nccn2C)c2nonc2c1[N+](=O)[O-],-8,-4,-101*,-17,-1
Cc1nc2ccccc2n1CCOc1ccccc1,-42*,3,6,3,10
CCN(CC)C(=O)[C@H]1C[C@H](CC(=O)NC/C=C(\C)CCC=C(C)C)C(=O)N2CCc3c([nH]c4cc(-c5ccco5)ccc34)[C@]12C,nt,nt,-29,-38,nt
O=S(=O)(c1ccc(OCC(O)CN2CCN(c3ccccc3)CC2)cc1)N1CCOCC1 (centres undefined),-3,2,0,43*,8
CN(C)S(=O)(=O)N1CCC(Oc2cccc(C(=O)NC3CCCCCC3)c2)CC1,-32*,-7,1,1,14
Cc1ccc(S(=O)(=O)CCC(=O)OCC(=O)c2ccc(C)c(C)c2)cc1,-31*,-10,1,6,11
O=C(COC(=O)Cc1ccccc1F)Nc1ccc2c(c1)OCO2,-37*,-4,10,0,5
Cc1ccc(CN2C(=O)c3ccccc3C2c2nnnn2-c2c(C)cccc2C)cc1 (centres undefined),nt,nt,-5,-7,nt
SMILES,D1 antag,D1 potentiator,DRD3 antagonist,DRD3 agonist,D1 ag
O=C(CCc1ccccc1)Nc1cccc([N+](=O)[O-])c1,-13,0,?,-17,10
COc1ccc(-n2nnnc2C2CCN(S(=O)(=O)c3cccc(C(F)(F)F)c3)CC2)cc1,0,-3,nt,-5,4
CCc1ccc(NC(=O)[C@H](Cc2ccccc2)NC(=O)C2CCN(C(=O)[C@@H](N)CC(C)C)CC2)cc1,13,0,0,-30,3
O=C1CCN(Cc2ccccc2)CCN1[C@H](CSc1ccccc1)Cc1ccccc1,-9,-5,-14,-12,2
Cc1oc(-c2ccccc2F)nc1CN1CCC(C(=O)NCCC2=CCCCC2)CC1,-3,-6,-57*,-2,8
CC(C)NC(=O)C1(C)CN(S(C)(=O)=O)CC(=O)N1Cc1cccs1 (centres undefined),nt,nt,3,-6,nt
CC1CN(S(=O)(=O)Cc2ccccc2)CC(C)O1 (centres undefined),-9,0,-13,-8,1
Cc1nnc(NC(=O)CSCc2cc(=O)c3cc(Cl)ccc3[nH]2)s1,-8,-2,nt,7,0
O=c1oc2ccc3ccccc3c2cc1-c1nnc(Nc2cccc(C(F)(F)F)c2)s1,-2,-1,nt,-15,2
CCCc1nc2c(s1)CCc1onc(-c3ccc(Cl)cc3)c1-2,6,1,6,25,6
